DAX1 inh-1: DAX1 (NR0B1) inhibitors on StAR promoter, primary screen, cell-based, luminescence, SF-1 (NR5A1), full-length DAX-1. AID 652010, 2013. HEK293T StAR-luciferase reporter, SF-1/DAX-1 repression relief. 370,000 compounds, 1.1% hits. inhibition, % at 6.8 µM;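 active = inhibition above the mean over all tested compounds plus 3 SD, cut at about 3.6% in these data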;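 note: higher inhibition means more luminescence from relief of DAX-1 repression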
hcDAF-12 act: H. contortus DAF-12 nuclear receptor activators, primary screen, cell-based, luminescence, HEK293, lit1-tk-luc reporter; HEK293 hcDAF-12 lit1-tk-luc reporter; 0% DMSO, 100% Δ7-dafachronic acid; activation, % at 6.8 µM; 370,000 compounds, 1.4% hits;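 active = activation above the mean of all tested compounds plus 3 SD, cut at about 5.5% in these data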
DAX1 inh-2: DAX1 (NR0B1) inhibitors, primary screen, cell-based, HEK293, Gal4-DAX1, luciferase luminescence | inhibition, % at 6.75 µM | HEK293 Gal4-DAX1 luciferase reporter | Nuclear receptor subfamily 0 group B member 1 (Homo sapiens), P51843 | 340,000 compounds, 0.99% hits;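 active = inhibition above the mean over all tested compounds plus 3 SD, cut at about 4.2% in these data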;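 note: inhibition shows as a rise in luminescence from relieved DAX1 repression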
Target sequence (P51843 207-470 limits assumed): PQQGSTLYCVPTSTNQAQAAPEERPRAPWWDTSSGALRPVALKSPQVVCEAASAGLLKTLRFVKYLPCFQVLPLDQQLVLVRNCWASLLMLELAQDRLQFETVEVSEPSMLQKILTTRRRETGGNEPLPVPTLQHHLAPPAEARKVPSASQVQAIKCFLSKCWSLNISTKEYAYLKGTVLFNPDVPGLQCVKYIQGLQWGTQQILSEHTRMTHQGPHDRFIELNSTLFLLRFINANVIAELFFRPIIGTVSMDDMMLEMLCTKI
Wee1 stabilizer: Wee1 degradation inhibitors, primary screen, cell-based, HeLa, Wee1K328M-luciferase, luminescence. Wee1-like protein kinase (Homo sapiens), P30291. HeLa Luc-Wee1K328M stability; 100% = proteasome inhibitor MG132 effect. reporter increase, % at 5 µM. 220,000 compounds, 1.2% hits;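 active = activation above the mean of all tested compounds plus 3 SD, set per screening run, cut at about 8.8% in these data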;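 note: cells exposed to compound for 20 h before luminescence read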
ssDAF-12 act: S. stercoralis DAF-12 nuclear receptor activators, primary screen, cell-based, luminescence, HEK293, GRIP1 co-expression, lit1-tk-luc; HEK293 ssDAF-12/GRIP1 lit1-tk-luc reporter; % of 3 µM dafachronic acid response; activation, % at 6.8 µM; 370,000 compounds, 1% hits; AID 652126, 2013;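 active = activation above the mean over all tested compounds plus 3 SD, cut at about 0.9% in these data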
hgDAF-12 ag: H. glycines DAF-12 receptor agonists, primary screen, cell-based, luminescence, HEK293, GAL4 fusion, UAS-luciferase; activation, % at 6.8 µM; HEK293 GAL4-hgDAF12 UAS-luciferase reporter, agonist luminescence; normalized to butyrate control; Nuclear hormone receptor DAF-12 (Heterodera glycines), GAL4 fusion; 370,000 compounds, 1.8% hits;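 active = activation above a cutoff set at the mean of all screened compounds plus 3 SD, cut at about 10% in these data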
Each line names hits and unclear results; the compound was inactive in the other large screens. Shown are actives, neighbours in structure and some others; about 4.6% of the full set was active somewhere.

Cc1ccc(C(=O)CNc2cc(C)ccc2C)cc1	none (no result: Wee1 stabilizer)
CCCCNc1nc2cccnc2s1	DAX1 inh-2 6.3
Cc1ccc(NC(=O)CSCC(=O)N(C)CC(=O)Nc2ccccc2C(F)(F)F)cc1	none (no result: Wee1 stabilizer)
CCN(CC)S(=O)(=O)c1ccc(-c2nnc(SCC(=O)Nc3cc(OC)cc(OC)c3)o2)cc1	hgDAF-12 ag 11
CN(Cc1nccn1C)C(=O)c1ccc2nc(Cc3ccccc3F)oc2c1	hgDAF-12 ag 13 (no result: Wee1 stabilizer)
CC(C)NC(=O)CN1CCN(C(c2ccnc3ccccc23)c2nnnn2-c2ccc3c(c2)OCCO3)CC1 (centres undefined)	none (no result: DAX1 inh-2, Wee1 stabilizer)
OCCCn1c(C2CCCN2c2nc(-c3ccc(Cl)cc3)cs2)nc2cc(Cl)c(N3CCCCC3)cc21 (centres undefined)	DAX1 inh-2 5.3 (no result: Wee1 stabilizer)
CCSc1nsc(NC(=O)Nc2ccccc2Cl)n1	hgDAF-12 ag 10.9 (no result: Wee1 stabilizer)
Cc1noc(C)c1C(=O)OCC(=O)NC1CCCCC1C (centres undefined)	none (no result: Wee1 stabilizer)
COc1cccc(OCc2cc(C(=O)N(C)Cc3nc(C)cs3)no2)c1	DAX1 inh-1 4.5 (no result: Wee1 stabilizer)
CN(c1ccc(F)cc1)S(=O)(=O)c1ccc(Cl)c(C(=O)NCC2(N3CCOCC3)CCCCC2)c1	none (no result: Wee1 stabilizer)
Cc1ccc(SCCSc2nc(C)cc(=O)[nH]2)cc1	DAX1 inh-2 5.0 (no result: Wee1 stabilizer)
CCCOc1ccc(N2C(=O)CC(NCCc3ccc(S(N)(=O)=O)cc3)C2=O)cc1 (centres undefined)	Wee1 stabilizer 9.7
O=C(NC(=O)c1ccccc1O)c1ccc(C(F)(F)F)cc1	Wee1 stabilizer 9.1 (no result: DAX1 inh-2)
Nc1[nH]c(C(=O)c2ccc(Cl)cc2)c(-c2ccc(Br)cc2)c1C(=O)NCCc1c[nH]c2ccccc12	ssDAF-12 act 1.0 (no result: DAX1 inh-2, Wee1 stabilizer)
CCOC(=O)/C=C/C(=O)N1CCc2ccccc21	none
CCOC(=O)/C(C#N)=C/C1=C(N2CCOCC2)C(C)(C)OCC1	DAX1 inh-2 4.3
Nc1nnc(SCC(=O)c2ccc3ccccc3c2)s1	ssDAF-12 act 1.1
CCn1nc(C(=O)OCC(=O)NCC(C)C)c2ccccc2c1=O	none
CCS(=O)(=O)N1Cc2ccccc2CC1C(=O)Nc1nnc(SCc2ccc(F)cc2)s1 (centres undefined)	Wee1 stabilizer 9.1
COCC(C)NS(=O)(=O)c1ccc(C(=O)NC(Cc2ccccc2)c2ccccc2)cc1 (centres undefined)	none (no result: Wee1 stabilizer)
Cc1nc2ccc(NC(=S)NC3CCCCC3)cc2nc1C	DAX1 inh-2 6.6
CC(C)(C)c1ccc(S(=O)(=O)NCC(=O)Nc2ccc(-c3nc4ccccc4s3)cc2)cc1	none
O=C(COC(=O)c1ccccc1)Nc1ncc([N+](=O)[O-])s1	none (no result: Wee1 stabilizer)
O=C(CC1C(=O)NCCN1Cc1c(F)cccc1Cl)NCCc1ccccn1 (centres undefined)	Wee1 stabilizer 9.5
COc1ccccc1NS(=O)(=O)c1ccc(C(=O)N2CCN(c3ccccc3)CC2)cc1	none (no result: Wee1 stabilizer)
O=C(Nc1nc(-c2cccs2)cs1)c1ccc([N+](=O)[O-])o1	ssDAF-12 act 2.0 (no result: Wee1 stabilizer)
O=C(NNC(=O)C1CC=CCC1)c1ccccc1Br (centres undefined)	none (no result: Wee1 stabilizer)
COc1cccc(/C=N/n2c(=O)[nH]c3ccccc32)c1OC	DAX1 inh-2 4.9
N#Cc1ccc(Cl)cc1NC(=O)CN1C(=O)C(=O)N(CCC2=CCCCC2)C1=O	ssDAF-12 act 1.2 (no result: Wee1 stabilizer)
CC(C)Cn1c(=O)c(C(=O)NCc2ccccn2)c(O)c2ccccc21	Wee1 stabilizer 12
COc1ccc(CNC(=O)c2ccc(CS(=O)(=O)c3ccc(Br)cc3)o2)cc1	DAX1 inh-2 6.2 (no result: Wee1 stabilizer)
Cc1cc(NC(=O)NC(=O)c2ccc(F)cc2F)n[nH]1	hgDAF-12 ag 11
Cc1ccc(CNC(=O)c2cc(S(=O)(=O)N3CCCCC3)ccc2N2CCOCC2)cc1	none (no result: Wee1 stabilizer)
COC(=O)[C@]12C[C@H](CC(=O)NCc3cccc4ccccc34)C(=O)N(Cc3ccco3)C1=C[C@H](C(C)C)O[C@@H]2C1CC1	none (no result: DAX1 inh-2, Wee1 stabilizer)
